Results published in PubChem BioAssay (EPA / NIEHS).
Results filed as inconclusive are left out. Active and inactive are the calls of the source. The calls were made as follows, unless noted: active = hit-call score of the fitted dose curve at least 0.9, where 1 is the maximum; inactive = score below 0.9.

What was measured:
[1] = target: human Peroxisome Proliferator-activated Receptor alpha (PPARa), PPARA (gene 5465) (UniProt Q07869); assay: ATG_PPARa_TRANS: Attagene TRANS-FACTORIAL HepG2 Assay for human Peroxisome Proliferator-activated Receptor alpha (PPARa) (AID 2283001; active = hit-call score of the fitted dose curve at least 0.9, where 1 is the maximum;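 as to AC50: potency for gain of reporter signal over DMSO so agonist or activator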)
Sequence of human Peroxisome Proliferator-activated Receptor alpha (PPARa), PPARA (gene 5465) (Q07869 whole entry, looked up, the tested form may be a part): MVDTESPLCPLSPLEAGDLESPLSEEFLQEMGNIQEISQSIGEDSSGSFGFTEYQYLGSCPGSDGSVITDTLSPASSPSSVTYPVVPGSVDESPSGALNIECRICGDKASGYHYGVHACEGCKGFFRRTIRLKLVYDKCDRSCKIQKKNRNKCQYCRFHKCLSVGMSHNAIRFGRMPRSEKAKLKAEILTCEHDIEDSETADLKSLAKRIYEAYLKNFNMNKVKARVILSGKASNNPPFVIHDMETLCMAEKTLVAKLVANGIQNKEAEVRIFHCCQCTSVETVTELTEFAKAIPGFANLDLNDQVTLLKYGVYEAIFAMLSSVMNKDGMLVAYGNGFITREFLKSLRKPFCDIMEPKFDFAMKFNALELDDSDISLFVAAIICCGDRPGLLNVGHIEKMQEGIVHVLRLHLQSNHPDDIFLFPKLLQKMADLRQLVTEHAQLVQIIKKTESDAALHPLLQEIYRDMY
Method in brief: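 Measures transcriptional activity of an exogenous chimeric PPARa-Gal4 protein in transiently transfected HepG2 cells after 24 h dosing. Reporter mRNA quantified via RT-PCR and capillary electrophoresis; DMSO served as negative control.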

[2] = read-out: Intercellular Adhesion Molecule 1 (ICAM1), ICAM1 (gene 3383); assay: BSK_3C_ICAM1: BioMAP Diversity Plus: 3C Assay for Intercellular Adhesion Molecule 1 (ICAM1) Biomarker Activity (AID 2283003); details: primary human endothelial cells (HUVEC); actives raise or lower the signal
Method in brief: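 Human vascular endothelial primary cells, 3C conditions, 24 h treatment. ICAM-1 by ELISA.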

[3] = BSK_3C_Proliferation: Cell Proliferation Assessment in the BioMAP Diversity Plus: 3C Assay (AID 2283006); details: primary human endothelial cells (HUVEC);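 as to AC50: potency may reflect either rise or fall in cell number versus DMSO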
Method in brief: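 Proliferation of human vascular endothelial primary cells after 48 h dosing, quantified as SRB-stained protein at 560 nm relative to DMSO.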

[4] = target: Peroxisome proliferator-activated receptor gamma (Homo sapiens) (UniProt P37231); assay: ATG_PPARg_TRANS: Attagene TRANS-FACTORIAL HepG2 Assay for human Peroxisome Proliferator-activated Receptor-gamma (PPARg) (AID 2283007; active = hit-call score of the fitted dose curve at least 0.9, where 1 is the maximum)
Sequence of Peroxisome proliferator-activated receptor gamma (Homo sapiens) (P37231 whole entry, looked up, the tested form may be a part): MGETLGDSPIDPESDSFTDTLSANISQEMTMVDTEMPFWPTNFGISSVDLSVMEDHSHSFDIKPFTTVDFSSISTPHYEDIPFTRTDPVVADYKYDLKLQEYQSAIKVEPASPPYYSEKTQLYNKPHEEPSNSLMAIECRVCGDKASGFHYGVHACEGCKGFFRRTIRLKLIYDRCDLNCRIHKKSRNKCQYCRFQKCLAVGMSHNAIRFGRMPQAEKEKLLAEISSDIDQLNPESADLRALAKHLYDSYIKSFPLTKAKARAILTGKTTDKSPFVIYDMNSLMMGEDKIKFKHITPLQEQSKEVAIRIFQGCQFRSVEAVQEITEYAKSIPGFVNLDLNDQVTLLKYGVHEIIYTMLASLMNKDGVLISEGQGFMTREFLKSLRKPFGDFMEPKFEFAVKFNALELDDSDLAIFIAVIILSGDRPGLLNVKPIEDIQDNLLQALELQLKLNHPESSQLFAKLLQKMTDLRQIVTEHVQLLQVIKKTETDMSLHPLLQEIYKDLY
Method in brief: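 After 24 h of chemical exposure, transfected HepG2 cells carrying PPARγ-Gal4 chimera reporter constructs are lysed for RNA. Reporter transcripts are measured by RT-PCR and capillary electrophoresis with fluorescent labelling, and gain of signal is fitted versus DMSO.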

[5] = target: Nuclear receptor subfamily 1 group I member 2 (Homo sapiens) (UniProt O75469); assay: ATG_PXR_TRANS: Attagene TRANS-FACTORIAL HepG2 Assay for human Pregnane X Receptor (PXR) (AID 2283008; active = hit-call score of the fitted dose curve at least 0.9, where 1 is the maximum)
Sequence of Nuclear receptor subfamily 1 group I member 2 (Homo sapiens) (O75469 whole entry, looked up, the tested form may be a part): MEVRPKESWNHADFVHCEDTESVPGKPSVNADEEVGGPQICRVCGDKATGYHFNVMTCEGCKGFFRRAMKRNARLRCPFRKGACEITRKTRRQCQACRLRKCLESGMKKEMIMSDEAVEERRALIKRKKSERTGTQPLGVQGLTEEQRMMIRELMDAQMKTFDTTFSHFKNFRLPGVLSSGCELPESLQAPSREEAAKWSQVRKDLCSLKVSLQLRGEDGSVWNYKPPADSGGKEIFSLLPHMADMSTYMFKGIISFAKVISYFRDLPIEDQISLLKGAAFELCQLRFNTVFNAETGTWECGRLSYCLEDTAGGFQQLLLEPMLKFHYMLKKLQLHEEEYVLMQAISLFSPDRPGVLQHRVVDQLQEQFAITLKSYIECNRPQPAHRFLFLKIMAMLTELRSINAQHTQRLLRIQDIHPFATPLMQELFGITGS
Method in brief: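 HepG2 cells transiently transfected with multiple reporter units, here a PXR-GAL4 chimera driving a GAL4-UAS reporter; 24 h compound exposure. Reporter mRNA measured by RT-PCR, FAM labelling and capillary electrophoresis; gain of signal fitted against DMSO baseline.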

[6] = target: human Retinoic Acid Receptor gamma (RARg), RARG (gene 5916) (UniProt P13631); assay: ATG_RARg_TRANS: Attagene TRANS-FACTORIAL HepG2 Assay for human Retinoic Acid Receptor gamma (RARg) (AID 2283009; active = hit-call score of the fitted dose curve at least 0.9, where 1 is the maximum)
Sequence of human Retinoic Acid Receptor gamma (RARg), RARG (gene 5916) (P13631 whole entry, looked up, the tested form may be a part): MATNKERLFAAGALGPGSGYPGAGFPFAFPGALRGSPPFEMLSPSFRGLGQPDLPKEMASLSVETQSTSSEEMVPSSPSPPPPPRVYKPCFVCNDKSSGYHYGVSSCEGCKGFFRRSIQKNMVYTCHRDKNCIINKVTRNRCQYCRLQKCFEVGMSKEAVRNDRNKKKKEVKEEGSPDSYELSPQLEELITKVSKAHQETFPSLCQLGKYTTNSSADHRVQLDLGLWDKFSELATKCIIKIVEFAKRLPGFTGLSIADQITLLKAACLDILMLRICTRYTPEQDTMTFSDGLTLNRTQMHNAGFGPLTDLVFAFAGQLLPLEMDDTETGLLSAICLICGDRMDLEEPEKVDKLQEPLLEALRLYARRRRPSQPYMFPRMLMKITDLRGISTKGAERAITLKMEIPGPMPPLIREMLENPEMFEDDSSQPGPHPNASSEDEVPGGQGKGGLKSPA
Method in brief: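 HepG2, RARg-GAL4 TRANS system, 24 h exposure; reporter mRNA by RT-PCR + CE fluorescence; increase over DMSO.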

[7] = target: human RAR-related Orphan Receptor beta (RORb), RORB (gene 6096) (UniProt Q92753); assay: ATG_RORb_TRANS: Attagene TRANS-FACTORIAL HepG2 Assay for human RAR-related Orphan Receptor beta (RORb) (AID 2283010; active = hit-call score of the fitted dose curve at least 0.9, where 1 is the maximum)
Sequence of human RAR-related Orphan Receptor beta (RORb), RORB (gene 6096) (Q92753 whole entry, looked up, the tested form may be a part): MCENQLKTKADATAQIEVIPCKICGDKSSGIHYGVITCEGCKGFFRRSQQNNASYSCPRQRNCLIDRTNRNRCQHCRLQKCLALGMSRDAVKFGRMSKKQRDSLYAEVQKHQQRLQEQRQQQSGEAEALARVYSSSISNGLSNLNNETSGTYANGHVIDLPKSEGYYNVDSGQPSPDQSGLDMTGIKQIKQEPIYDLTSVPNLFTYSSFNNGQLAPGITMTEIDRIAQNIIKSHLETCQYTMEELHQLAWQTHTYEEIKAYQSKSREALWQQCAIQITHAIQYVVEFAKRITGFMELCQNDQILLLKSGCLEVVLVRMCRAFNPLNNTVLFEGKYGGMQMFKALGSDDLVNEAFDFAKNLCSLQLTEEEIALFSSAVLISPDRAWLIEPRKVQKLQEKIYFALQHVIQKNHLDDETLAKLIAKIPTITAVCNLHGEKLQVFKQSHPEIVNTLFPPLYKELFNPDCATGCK
Method in brief: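 In this TRANS-format test, human HepG2 cells express chimeric NR-Gal4 fusion proteins driving GAL4-UAS reporters. After 24 h dosing, reporter transcripts are measured by fluorescent RT-PCR/capillary electrophoresis, with DMSO as negative control.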

[8] = target: Retinoic acid receptor RXR-alpha (Homo sapiens) (UniProt P19793); assay: ATG_RXRa_TRANS: Attagene TRANS-FACTORIAL HepG2 Assay for human Retinoid X Receptor alpha (RXRa) (AID 2283012; active = hit-call score of the fitted dose curve at least 0.9, where 1 is the maximum)
Sequence of Retinoic acid receptor RXR-alpha (Homo sapiens) (P19793 whole entry, looked up, the tested form may be a part): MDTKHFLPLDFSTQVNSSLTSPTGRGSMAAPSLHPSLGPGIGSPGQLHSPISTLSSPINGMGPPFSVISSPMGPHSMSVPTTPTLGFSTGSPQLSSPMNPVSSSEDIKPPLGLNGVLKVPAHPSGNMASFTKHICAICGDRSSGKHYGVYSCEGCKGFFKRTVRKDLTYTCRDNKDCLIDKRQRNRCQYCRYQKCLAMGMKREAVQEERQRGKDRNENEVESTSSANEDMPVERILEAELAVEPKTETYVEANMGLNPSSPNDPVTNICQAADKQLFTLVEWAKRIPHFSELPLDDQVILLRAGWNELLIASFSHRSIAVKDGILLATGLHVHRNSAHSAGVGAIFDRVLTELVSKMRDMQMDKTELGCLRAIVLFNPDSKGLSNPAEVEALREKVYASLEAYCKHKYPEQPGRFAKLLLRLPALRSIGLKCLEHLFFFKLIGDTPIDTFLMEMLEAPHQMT
Method in brief: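 Cells (HepG2) carried transiently transfected GAL4-responsive reporter units. Following a 24 h chemical incubation, reporter mRNA induction was read via RT-PCR fragment analysis; DMSO served as negative control and baseline.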

[9] = target: human Retinoid X Receptor beta (RXRb), RXRB (gene 6257) (UniProt P28702); assay: ATG_RXRb_TRANS: Attagene TRANS-FACTORIAL HepG2 Assay for human Retinoid X Receptor beta (RXRb) (AID 2283013; active = hit-call score of the fitted dose curve at least 0.9, where 1 is the maximum)
Sequence of human Retinoid X Receptor beta (RXRb), RXRB (gene 6257) (P28702 whole entry, looked up): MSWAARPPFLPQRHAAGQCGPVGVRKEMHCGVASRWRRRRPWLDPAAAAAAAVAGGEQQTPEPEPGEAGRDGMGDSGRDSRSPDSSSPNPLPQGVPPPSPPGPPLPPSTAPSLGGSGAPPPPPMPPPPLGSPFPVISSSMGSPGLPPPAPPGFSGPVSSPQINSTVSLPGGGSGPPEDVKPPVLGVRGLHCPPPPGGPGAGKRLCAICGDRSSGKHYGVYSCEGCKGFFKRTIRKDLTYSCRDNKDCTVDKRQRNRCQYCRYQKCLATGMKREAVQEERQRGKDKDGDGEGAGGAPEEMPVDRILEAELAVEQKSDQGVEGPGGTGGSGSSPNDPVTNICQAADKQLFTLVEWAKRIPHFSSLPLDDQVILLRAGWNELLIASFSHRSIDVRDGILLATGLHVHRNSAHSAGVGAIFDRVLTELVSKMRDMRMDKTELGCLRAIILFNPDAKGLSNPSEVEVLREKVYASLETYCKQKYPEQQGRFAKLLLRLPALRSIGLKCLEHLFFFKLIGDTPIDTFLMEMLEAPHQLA
Method in brief: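 Multiplexed TRANS reporter assay in HepG2; 24 h dosing; reporter mRNA by RT-PCR/CE fluorescence; gain-of-signal relative to DMSO.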

[10] = read-out: E-selectin (Homo sapiens) (UniProt P16581); assay: BSK_3C_Eselectin: BioMAP Diversity Plus: 3C Assay for Eselectin Biomarker Activity (AID 2283015); details: primary human endothelial cells (HUVEC); actives raise or lower the signal
Method in brief: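 Primary human umbilical vein endothelial cells (3C system) were dosed with chemical and cell-surface E-selectin measured by ELISA 24 h later. Bidirectional curve fitting used DMSO as negative control and baseline.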

[11] = read-out: Interleukin-1 alpha (IL1a), IL1A (gene 3552); assay: BSK_BE3C_IL1a: BioMAP Diversity Plus: BE3C Assay for Interleukin-1 alpha (IL1a) Biomarker Activity (AID 2283016); details: primary human bronchial epithelial cells; actives raise or lower the signal
Method in brief: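 Cultures of primary human bronchial epithelial cells receive test chemical. After 24 h, IL-1a is quantified by ELISA, while parallel wells are fixed in TCA and SRB-stained for total protein. Changes in either direction are fitted relative to DMSO.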

[12] = read-out: Monocyte Chemoattractant Protein-1 (MCP1), CCL2 (gene 6347); assay: BSK_3C_MCP1: BioMAP Diversity Plus: 3C Assay for Monocyte Chemoattractant Protein-1 (MCP1) Biomarker Activity (AID 2283017); details: primary human endothelial cells (HUVEC); actives raise or lower the signal
Method in brief: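 Primary human umbilical vein endothelial cells (3C system) were exposed to test chemical for 24 h, after which MCP-1 was quantified by ELISA. Activity was fitted bidirectionally against DMSO as negative control and baseline.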

[13] = read-out: Monocyte Chemoattractant Protein-1 (MCP1), CCL2 (gene 6347); assay: BSK_4H_MCP1: BioMAP Diversity Plus: 4H Assay for Monocyte Chemoattractant Protein-1 (MCP1) Biomarker Activity (AID 2283018); details: primary human endothelial cells (HUVEC); actives raise or lower the signal
Method in brief: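 Readout: MCP-1 ELISA on compound-treated HUVEC, sampled 24 h post-dosing. Baseline and negative control DMSO; bidirectional fit. Overt toxicity checked alongside by sulforhodamine B protein staining at time of biomarker measurement.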

[14] = read-out: Human Leukocyte Antigen - DR isotype (HLADR), HLA-DRA (gene 3122); assay: BSK_3C_HLADR: BioMAP Diversity Plus: 3C Assay for Human Leukocyte Antigen - DR isotype (HLADR) Biomarker Activity (AID 2283019); details: primary human endothelial cells (HUVEC); actives raise or lower the signal
Method in brief: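 Primary human umbilical vein endothelial cells (3C system) were dosed with compound and cell-surface HLA-DR was quantified by ELISA at 24 h. Activity was fitted bidirectionally against DMSO as negative control and baseline.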

[15] = read-out: Interleukin-8 (IL8), CXCL8 (gene 3576); assay: BSK_3C_IL8: BioMAP Diversity Plus: 3C Assay for Interleukin-8 (IL8) Biomarker Activity (AID 2283020); details: primary human endothelial cells (HUVEC); actives raise or lower the signal
Method in brief: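 Human vascular endothelial cells (umbilical vein) in the 3C system; IL-8 level detected by ELISA at 24 h post-dose, with DMSO as baseline.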

[16] = read-out: Monokine induced gamma interferon (MIG), CXCL9 (gene 4283); assay: BSK_3C_MIG: BioMAP Diversity Plus: 3C Assay for Monokine induced gamma interferon (MIG) Biomarker Activity (AID 2283021); details: primary human endothelial cells (HUVEC); actives raise or lower the signal;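 as to AC50: MIG protein level measured by immunoassay in the treated endothelial cultures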
Method in brief: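 After 24 h of treatment, human umbilical vein endothelial cultures (3C system) had their MIG biomarker level determined by ELISA, with DMSO serving as negative control.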

[17] = target: human Thyroid Receptor alpha (THRa1), THRA (gene 7067) (UniProt P10827); assay: ATG_THRa1_TRANS: Attagene TRANS-FACTORIAL HepG2 Assay for human Thyroid Receptor alpha (THRa1) (AID 2283014; active = hit-call score of the fitted dose curve at least 0.9, where 1 is the maximum)
Sequence of human Thyroid Receptor alpha (THRa1), THRA (gene 7067) (P10827 whole entry, looked up, the tested form may be a part): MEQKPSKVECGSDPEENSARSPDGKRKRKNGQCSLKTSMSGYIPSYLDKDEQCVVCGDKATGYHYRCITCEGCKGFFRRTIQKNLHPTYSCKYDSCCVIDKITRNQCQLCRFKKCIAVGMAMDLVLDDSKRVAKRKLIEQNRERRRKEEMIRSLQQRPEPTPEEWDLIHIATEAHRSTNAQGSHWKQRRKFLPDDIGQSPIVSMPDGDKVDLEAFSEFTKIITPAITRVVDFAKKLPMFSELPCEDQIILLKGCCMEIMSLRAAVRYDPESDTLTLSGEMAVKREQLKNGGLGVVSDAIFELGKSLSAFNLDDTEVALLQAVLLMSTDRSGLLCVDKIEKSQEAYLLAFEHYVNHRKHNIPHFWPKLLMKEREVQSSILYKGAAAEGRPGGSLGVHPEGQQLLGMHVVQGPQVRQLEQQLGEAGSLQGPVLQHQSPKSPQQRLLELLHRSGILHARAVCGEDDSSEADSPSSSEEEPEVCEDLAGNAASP
Method in brief: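 HepG2 cells transiently transfected with multiplexed GAL4-UAS reporter units for exogenous chimeric THRa1-Gal4; reporter mRNA measured 24 h after dosing by RT-PCR, 6-FAM labelling, HpaI digestion and capillary electrophoresis. Gain-of-signal fitted versus DMSO baseline.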

[18] = target: human Peroxisome Proliferator-activated Receptor delta (PPARd), PPARD (gene 5467) (UniProt Q03181); assay: ATG_PPARd_TRANS: Attagene TRANS-FACTORIAL HepG2 Assay for human Peroxisome Proliferator-activated Receptor delta (PPARd) (AID 2283002; active = hit-call score of the fitted dose curve at least 0.9, where 1 is the maximum)
Method in brief: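 Fluorescence from capillary electrophoresis of labelled RT-PCR reporter fragments gives the signal; DMSO sets baseline. Cells: HepG2 transiently carrying GAL4-UAS reporter units plus chimeric nuclear receptor-Gal4 proteins, exposed to chemicals for 24 h.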

[19] = target: Retinoic acid receptor alpha (Homo sapiens) (UniProt P10276); assay: ATG_RARa_TRANS: Attagene TRANS-FACTORIAL HepG2 Assay for human Retinoic Acid Receptor alpha (RARa) (AID 2283005; active = hit-call score of the fitted dose curve at least 0.9, where 1 is the maximum)
Method in brief: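 HepG2 transiently transfected with multiplex GAL4-UAS reporter units including a human RARa–GAL4 chimera; 24 h compound exposure. Reporter mRNA quantified by RT-PCR, 6-FAM labeling and capillary electrophoresis; gain of signal versus DMSO.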

[20] = target: human RAR-related Orphan Receptor gamma (RORg), RORC (gene 6097) (UniProt P51449); assay: ATG_RORg_TRANS: Attagene TRANS-FACTORIAL HepG2 Assay for human RAR-related Orphan Receptor gamma (RORg) (AID 2283011; active = hit-call score of the fitted dose curve at least 0.9, where 1 is the maximum)
Sequence of human RAR-related Orphan Receptor gamma (RORg), RORC (gene 6097) (P51449 whole entry, looked up, the tested form may be a part): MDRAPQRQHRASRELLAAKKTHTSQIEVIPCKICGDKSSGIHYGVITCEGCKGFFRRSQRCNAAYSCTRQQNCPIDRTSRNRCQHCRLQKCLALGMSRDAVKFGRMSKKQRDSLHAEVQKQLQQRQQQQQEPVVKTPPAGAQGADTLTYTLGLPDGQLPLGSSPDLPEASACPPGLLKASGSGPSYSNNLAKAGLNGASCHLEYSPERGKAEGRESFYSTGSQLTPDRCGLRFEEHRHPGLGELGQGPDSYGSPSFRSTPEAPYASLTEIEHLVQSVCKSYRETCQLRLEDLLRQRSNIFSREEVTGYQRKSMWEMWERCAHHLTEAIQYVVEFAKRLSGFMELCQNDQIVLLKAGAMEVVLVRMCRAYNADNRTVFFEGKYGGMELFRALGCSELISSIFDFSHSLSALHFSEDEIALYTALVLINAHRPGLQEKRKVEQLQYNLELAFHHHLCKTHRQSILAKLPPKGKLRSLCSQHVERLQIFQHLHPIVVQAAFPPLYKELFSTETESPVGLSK
Method in brief: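 Readout: reporter transcript induction (RT-PCR, fluorescent primer extension, capillary electrophoresis) after 24 h compound exposure of transiently transfected HepG2 cells carrying a RORg-Gal4 chimera and GAL4-UAS reporters; DMSO served as baseline, with increasing signal fitted.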

Measured: AC50

Sequence of E-selectin (Homo sapiens) (P16581 whole entry, looked up): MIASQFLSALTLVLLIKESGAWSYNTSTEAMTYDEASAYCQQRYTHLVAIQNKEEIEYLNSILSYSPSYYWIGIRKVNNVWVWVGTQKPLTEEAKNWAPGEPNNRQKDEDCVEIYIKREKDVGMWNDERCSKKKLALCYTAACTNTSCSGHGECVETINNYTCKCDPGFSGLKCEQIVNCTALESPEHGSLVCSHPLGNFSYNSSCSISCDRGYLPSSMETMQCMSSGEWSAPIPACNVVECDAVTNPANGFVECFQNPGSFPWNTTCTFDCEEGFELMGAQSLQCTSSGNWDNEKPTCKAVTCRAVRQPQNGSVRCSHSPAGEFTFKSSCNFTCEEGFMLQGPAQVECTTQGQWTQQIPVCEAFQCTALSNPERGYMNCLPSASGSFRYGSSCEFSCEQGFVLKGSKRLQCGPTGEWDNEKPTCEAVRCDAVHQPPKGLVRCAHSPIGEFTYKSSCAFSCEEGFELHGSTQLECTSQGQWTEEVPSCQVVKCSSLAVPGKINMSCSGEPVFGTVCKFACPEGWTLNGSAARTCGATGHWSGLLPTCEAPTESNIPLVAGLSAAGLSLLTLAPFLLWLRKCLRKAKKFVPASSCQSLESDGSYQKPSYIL

CCCCOC(=O)CCCCCCCCC(=O)OCCCC
active: [1] 37 µM
not listed: [17] | [18] | [19] | [20]
inactive: all other assays above

COc1cc(-c2nc(NC(=O)c3cc4cc(C)cc(C)c4n3CC(=O)O)sc2CCC2CCCCC2)c(OC)cc1Cl
active: [2] 5.54 µM | [3] 3.78 µM | [10] 5.53 µM | [11] 3.38 µM | [12] 2.91 µM | [13] 5.38 µM | [14] 3.08 µM | [15] 5.83 µM | [16] 5.26 µM
inactive: [1] | [4] | [5] | [17]

Cc1nc(-c2ccc3c(c2)CCN(CCC2CCC(NC(=O)/C=C/c4ccc(F)cc4)CC2)CC3)no1 (centres undefined)
active: [3] 4.71 µM | [14] 5.83 µM | [15] 7.5 µM
inactive: [1] | [2] | [4] | [10] | [11] | [12] | [13] | [16]

Nc1nc(N)c2nc(CNc3ccc(C(=O)N[C@@H](CCC(=O)O)C(=O)O)cc3)cnc2n1
not listed: [1] | [4] | [5]
inactive: all other assays above

Cc1ccc(C(C)C)c(O)c1
active: [9] 40.6 µM
not listed: [7] | [18] | [19]
inactive: all other assays above

Cc1ccc2ncccc2c1
not listed: [5] | [6] | [7] | [8] | [17] | [18] | [19]
inactive: all other assays above

COc1ccc(S(=O)(=O)N2C(=O)[C@@](c3ccccc3OC)(N3C[C@H](O)C[C@H]3C(=O)N(C)C)c3cc(Cl)ccc32)c(OC)c1
active: [3] 28.7 µM | [5] 0.038 µM | [12] 20 µM | [14] 32.6 µM | [15] 31.5 µM
inactive: [18] | [2] | [4] | [6] | [10] | [11] | [13] | [16]

CC(CO)OC(C)CO (centres undefined) (tested in a mixture with another compound)
active: [9] 13.8 µM
not listed: [4] | [6] | [7] | [17] | [18] | [19] | [20]
inactive: all other assays above

O=c1c(O)c(-c2ccc(O)c(O)c2)oc2cc(O)cc(O)c12
active: [3] 26.8 µM | [10] 34.7 µM | [11] 15.8 µM | [12] 15 µM | [13] 20 µM | [15] 14.5 µM
not listed: [5] | [14] | [18] | [19]
inactive: all other assays above
